Source: the antibiotic and cytotoxicity screens of Wong et al. (2023)
The campaign covered roughly 39,000 compounds. About 3,300 (8.5%) were called active. This is one part of a sample in which actives are shown more often than they occur.

system: HepG2; assay: cytotoxicity call (relative viability < 0.9); conditions: 10 µM

Q: Which cytotoxicity call does the source give for `C[C@@H]1CCCCO[C@@H](CN(C)S(=O)(=O)c2ccc(F)cc2)[C@@H](C)CN([C@@H](C)CO)C(=O)c2cc(NC(=O)c3ccccc3)ccc2O1` here?
A: inactive

Q: With `COc1ccc(S(=O)(=O)Nc2ccc3c(c2)C(=O)N([C@H](C)CO)C[C@@H](C)[C@@H](CN(C)Cc2ccc(-c4ccccc4)cc2)O3)cc1` as the compound, how does the cytotoxicity call read?
A: active

Q: Which cytotoxicity call does the source give for `COc1ccccc1CNC(=O)C[C@H]1C[C@H]2c3cc(NS(=O)(=O)c4ccc(F)cc4)ccc3O[C@H]2[C@@H](CO)O1` here?
A: inactive

Q: `C[C@@H]1CCCCO[C@@H](CN(C)Cc2ccc3c(c2)OCO3)[C@H](C)CN([C@H](C)CO)C(=O)c2cc(NS(=O)(=O)c3cccs3)ccc2O1` was tested. Which cytotoxicity call did it give?
A: inactive

Q: How did the cytotoxicity call turn out when `COCC(=O)N1C[C@H](C)[C@@H](OC)CN(C)C(=O)c2ccc(NC(=O)c3ccc(OC)cc3)cc2OC[C@H]1C` was run?
A: inactive

Q: `COc1ccc(NC(=O)Nc2ccc3c(c2)C(=O)N([C@H](C)CO)C[C@H](C)[C@H](CN(C)C(=O)CCC(F)(F)F)OCCCC[C@H](C)O3)cc1` was tested. Which cytotoxicity call did it give?
A: inactive

Q: With `Cc1ccc(S(=O)(=O)N2C[C@H](O)COC[C@H]3O[C@@H](CC(=O)N[C@H]4CCN(Cc5ccccc5)C4)CC[C@@H]32)cc1` as the compound, how does the cytotoxicity call read?
A: inactive

Q: How did the cytotoxicity call turn out when `CC(C)C#Cc1ccc2c(c1)O[C@@H](CN(C)C(=O)Cc1ccccn1)[C@H](C)CN([C@@H](C)CO)S2(=O)=O` was run?
A: inactive

Q: With `C[C@@H]1CN([C@@H](C)CO)C(=O)c2cc(NS(=O)(=O)c3cccs3)ccc2O[C@@H](C)CCCCO[C@@H]1CN(C)S(=O)(=O)c1cn(C)cn1` as the compound, how does the cytotoxicity call read?
A: inactive

Q: Which cytotoxicity call does the source give for `C[C@@H]1CN([C@H](C)CO)C(=O)Cc2cc(NC(=O)C3CC3)ccc2O[C@@H]1CN(C)Cc1ccc(Oc2ccccc2)cc1` here?
A: active

Q: `CC(C)CC#Cc1cnc2c(c1)C(=O)N([C@@H](C)CO)C[C@@H](C)[C@H](CN(C)S(=O)(=O)c1cccs1)O2` was tested. Which cytotoxicity call did it give?
A: inactive

Q: For `COc1ccccc1-c1cnc2c(c1)C(=O)N([C@H](C)CO)C[C@@H](C)[C@@H](CN(C)C(=O)c1ccncc1)O2`, which cytotoxicity call is on record?
A: inactive

Q: `OCc1cccnc1` was tested. Which cytotoxicity call did it give?
A: inactive

Q: With `COc1ccc2cc1Oc1ccc(cc1)C[C@H]1c3cc(c(OC)cc3CCN1C)Oc1c(OC)c(OC)cc3c1[C@H](C2)N(C)CC3` as the compound, how does the cytotoxicity call read?
A: active

Q: How did the cytotoxicity call turn out when `C=CCC[C@@H](Cc1ccc(F)cc1)C(=O)OC[C@@H](Cc1c[nH]c2ccccc12)NC(=O)[C@@H](CC=C)CC(=O)N(CCO)Cc1ccccc1` was run?
A: active

Q: How did the cytotoxicity call turn out when `C=CCn1c(O)c(C#N)c(C)cc1=O` was run?
A: inactive

Q: How did the cytotoxicity call turn out when `O=C(Nc1ccccc1)C1=C[C@H](c2ccc3c(c2)Cc2ccccc2-3)C[C@H](OCc2ccc(CO)cc2)O1` was run?
A: inactive

Q: How did the cytotoxicity call turn out when `C[C@@H]1CN([C@@H](C)CO)C(=O)c2cc(NC(=O)Nc3ccccc3)ccc2O[C@@H]1CN(C)Cc1ccc(-c2ccccc2)cc1` was run?
A: active

Q: Which cytotoxicity call does the source give for `Cc1ccc(S(=O)(=O)N(C)C[C@H]2OCCCC[C@@H](C)Oc3ccc(NC(=O)Nc4c(C)noc4C)cc3C(=O)N([C@H](C)CO)C[C@H]2C)cc1` here?
A: inactive

Q: Which cytotoxicity call does the source give for `C[C@H](CO)N1C[C@H](C)[C@H](CN(C)S(C)(=O)=O)Oc2cc(-c3ccccc3F)ccc2S1(=O)=O` here?
A: inactive

Q: How did the cytotoxicity call turn out when `N#CC1(N[C@@H](Cc2ccccc2)c2ccccc2)CCCCCC1` was run?
A: inactive

Q: With `O=C(C[C@@H]1C[C@H]2c3cc(NS(=O)(=O)c4ccc(F)cc4)ccc3O[C@H]2[C@H](CO)O1)NC1CCCC1` as the compound, how does the cytotoxicity call read?
A: inactive

Q: Which cytotoxicity call does the source give for `C[C@H](C(=O)O)N1CCCCC1` here?
A: inactive

Q: How did the cytotoxicity call turn out when `C[C@@H]1CN([C@@H](C)CO)C(=O)c2cc(NC(=O)Cc3ccccc3)ccc2O[C@@H](C)CCCCO[C@@H]1CN(C)C(=O)CCC(F)(F)F` was run?
A: inactive

Q: `C=C/C=C/[C@@H]1C(=C)CN([C@@H](Cc2ccccc2)C(=O)OC)[C@H]1[C@@H](O)CCn1cc(-c2ccc(C(=O)NO)s2)nn1` was tested. Which cytotoxicity call did it give?
A: inactive

Q: `COc1ccc(NC(=O)Nc2cccc3c2O[C@@H](CN(C)Cc2ccc(C(=O)Nc4ccccc4N)cc2)[C@@H](C)CN([C@H](C)CO)C3=O)cc1` was tested. Which cytotoxicity call did it give?
A: inactive

Q: Which cytotoxicity call does the source give for `N#CCNC(=O)CN1C(=O)c2ccccc2C1=O` here?
A: inactive

Q: How did the cytotoxicity call turn out when `C[C@@H]1CCCCO[C@@H](CN(C)Cc2ccc(C(F)(F)F)cc2)[C@H](C)CN([C@H](C)CO)C(=O)c2cc(NC(=O)Cc3ccccc3)ccc2O1` was run?
A: inactive

Q: For `Cc1ccc(S(=O)(=O)N(C)C[C@@H]2OCCCC[C@H](C)Oc3ccc(NC(=O)C4CCCCC4)cc3C(=O)N([C@H](C)CO)C[C@@H]2C)cc1`, which cytotoxicity call is on record?
A: inactive

Q: With `C[C@@H]1CCCCO[C@H](CN(C)C(=O)Nc2ccc(F)cc2)[C@@H](C)CN([C@H](C)CO)C(=O)c2cc(NS(=O)(=O)c3ccc(Cl)cc3)ccc2O1` as the compound, how does the cytotoxicity call read?
A: inactive

Q: `COc1ccc2nc(S(=O)Cc3ncc(C)c(OC)c3C)[nH]c2c1` (centres undefined) was tested. Which cytotoxicity call did it give?
A: inactive

Q: How did the cytotoxicity call turn out when `CN(C)c1ccc(O)c2c1C[C@H]1C[C@H]3[C@H](N(C)C)C(=O)C(C(N)=O)=C(O)[C@@]3(O)C(=O)[C@H]1C2=O` was run?
A: inactive

Q: How did the cytotoxicity call turn out when `C[C@@H]1CN([C@H](C)CO)C(=O)Cc2cc(NC(=O)Nc3cccc4ccccc34)ccc2O[C@@H]1CN(C)Cc1ccc(C(F)(F)F)cc1` was run?
A: active

Q: `N[C@@H](Cc1ccc(Cl)cc1)C(=O)O` was tested. Which cytotoxicity call did it give?
A: inactive

Q: With `COc1ccc(S(=O)(=O)Nc2ccc3c(c2)C(=O)N([C@H](C)CO)C[C@@H](C)[C@@H](CN(C)S(=O)(=O)c2ccc(Cl)cc2)OCCCC[C@H](C)O3)cc1` as the compound, how does the cytotoxicity call read?
A: inactive

Q: `COc1ccc2c3c(n(c2c1)C)[C@H](CO)N(C[C@]13CCN(CC1)C(=O)CN1CCOCC1)C(=O)Nc1ccc(cc1)F` was tested. Which cytotoxicity call did it give?
A: inactive

Q: With `CNC(=O)[C@@H](c1ccccc1)N1CCc2cc(OC)c(OC)cc2[C@@H]1CCc1ccc(C(F)(F)F)cc1` as the compound, how does the cytotoxicity call read?
A: inactive

Q: Which cytotoxicity call does the source give for `C[C@@H]1CN([C@@H](C)CO)C(=O)c2cc(C#Cc3ccccc3F)cnc2O[C@H]1CN(C)S(=O)(=O)c1ccccc1F` here?
A: active

Q: `Cc1ccc(S(=O)(=O)N(C)C[C@H]2OCCCC[C@H](C)Oc3ccc(NC(=O)CCC(F)(F)F)cc3C(=O)N([C@H](C)CO)C[C@@H]2C)cc1` was tested. Which cytotoxicity call did it give?
A: inactive

Q: `C[C@@H]1CN([C@@H](C)CO)C(=O)c2cc(NS(=O)(=O)c3ccc(Cl)cc3)ccc2O[C@@H](C)CCCCO[C@H]1CN(C)C(=O)C1CCCCC1` was tested. Which cytotoxicity call did it give?
A: inactive

Q: With `CC(C)NC(=O)N(C)C[C@H]1Oc2ccc(NS(=O)(=O)c3cccs3)cc2C(=O)N([C@H](C)CO)C[C@H]1C` as the compound, how does the cytotoxicity call read?
A: inactive

Q: With `COc1ccc(S(=O)(=O)N(C)C[C@H]2Oc3c(NS(C)(=O)=O)cccc3C(=O)N([C@@H](C)CO)C[C@H]2C)cc1` as the compound, how does the cytotoxicity call read?
A: inactive

Q: Which cytotoxicity call does the source give for `C[C@@H]1CCCCO[C@H](CN(C)C(=O)Nc2cccc3ccccc23)[C@H](C)CN([C@H](C)CO)C(=O)c2cc(NS(C)(=O)=O)ccc2O1` here?
A: active

Q: `C[C@H](CO)N1C[C@H](C)[C@H](CN(C)S(=O)(=O)c2ccc(Cl)cc2)Oc2ccc(NC(=O)CCN3CCOCC3)cc2C1=O` was tested. Which cytotoxicity call did it give?
A: inactive
